Only some compounds are listed: those with a hit (about 1.1% of all), similar ones and a draw of the others.
NSD2 inh: inhibitors of human histone methyltransferase NSD2; NSD2 peptide methylation, AlphaScreen, 120 min; inhibition, % at 12.5 µM; 0.54% of 310,000 active; AID 743445; in the data active = inhibition above about 50%
Target sequence (O96028 whole entry, looked up): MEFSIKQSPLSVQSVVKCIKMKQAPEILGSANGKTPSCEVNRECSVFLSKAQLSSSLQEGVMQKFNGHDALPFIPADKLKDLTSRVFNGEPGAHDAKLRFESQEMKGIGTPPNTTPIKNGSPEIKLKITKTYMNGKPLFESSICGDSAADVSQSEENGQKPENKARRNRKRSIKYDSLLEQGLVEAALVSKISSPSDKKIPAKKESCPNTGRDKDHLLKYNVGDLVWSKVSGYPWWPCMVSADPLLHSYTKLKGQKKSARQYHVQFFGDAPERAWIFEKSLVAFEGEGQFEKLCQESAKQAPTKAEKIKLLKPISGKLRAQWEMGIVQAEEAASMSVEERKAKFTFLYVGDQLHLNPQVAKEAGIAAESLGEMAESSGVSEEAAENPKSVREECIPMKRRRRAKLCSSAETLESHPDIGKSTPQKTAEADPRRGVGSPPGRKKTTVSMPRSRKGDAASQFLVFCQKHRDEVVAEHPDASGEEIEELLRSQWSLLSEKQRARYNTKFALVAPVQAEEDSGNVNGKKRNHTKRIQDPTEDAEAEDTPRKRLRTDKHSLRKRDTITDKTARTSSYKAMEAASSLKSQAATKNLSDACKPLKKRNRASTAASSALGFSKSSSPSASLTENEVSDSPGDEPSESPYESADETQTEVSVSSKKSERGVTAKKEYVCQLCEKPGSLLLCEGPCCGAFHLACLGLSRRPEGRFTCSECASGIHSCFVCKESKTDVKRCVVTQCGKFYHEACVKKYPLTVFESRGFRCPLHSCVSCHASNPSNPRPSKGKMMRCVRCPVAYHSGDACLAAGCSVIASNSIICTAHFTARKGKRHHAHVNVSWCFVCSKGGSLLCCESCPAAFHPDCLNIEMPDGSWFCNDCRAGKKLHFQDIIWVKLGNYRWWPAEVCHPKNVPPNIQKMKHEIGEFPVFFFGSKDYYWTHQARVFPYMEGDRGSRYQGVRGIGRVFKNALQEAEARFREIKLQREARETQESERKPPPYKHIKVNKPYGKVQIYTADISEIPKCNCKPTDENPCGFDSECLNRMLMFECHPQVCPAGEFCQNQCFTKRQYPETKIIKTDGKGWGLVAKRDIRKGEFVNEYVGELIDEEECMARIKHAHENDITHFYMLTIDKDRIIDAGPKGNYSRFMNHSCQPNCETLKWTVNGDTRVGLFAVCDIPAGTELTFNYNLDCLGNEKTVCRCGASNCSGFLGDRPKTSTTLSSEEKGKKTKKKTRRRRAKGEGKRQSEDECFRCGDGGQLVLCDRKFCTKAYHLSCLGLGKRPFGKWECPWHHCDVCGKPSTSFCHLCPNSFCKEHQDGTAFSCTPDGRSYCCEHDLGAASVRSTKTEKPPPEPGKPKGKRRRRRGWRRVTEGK
Keap1 Nrf2 FP: inhibitors of human Keap1-Nrf2 protein-protein interaction; Q14145; Keap1 Kelch-Nrf2 peptide fluorescence polarization, 1536-well; inhibition, % at 9.4 µM; 0.15% of 340,000 active; AID 504523; in the data active = inhibition above about 12%; inconclusive = no clear call, values can overlap the other calls; inactive = below about 7.3%;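 also: human Keap1 Kelch domain with fluorescein labeled Nrf2 9mer peptide probe; 0% = neutral control wells and 100% = peptide positive control; higher means more block of Keap1 binding to Nrf2 peptide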
HDAC3 inh: blocks human histone deacetylase 3; recombinant HDAC3, fluorogenic peptide/trypsin coupled, fluorescence; O15379; inhibition, % at 8.3 µM; 0.15% of 320,000 active; in the data active = inhibition above about 26%, passing the limit was not always enough; inconclusive = no clear call, values can overlap the other calls
Glyco luc inh: blocks N-linked glycosylation in D54 reporter cells; 0.23% of 360,000 active; reporter increase, % at 12.5 µM; D54 ERlucT glycosylation luciferase reporter, 24 h; percent of 100 nM tunicamycin response;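 active = mean luciferase reporter signal, scaled so untreated is 0 and the glycosylation-blocking control 100, at or above a set limit in every replicate; inconclusive = mean reaches the limit but not every replicate does; inactive = mean below the limit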;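 also: luciferase carries N-glycosylation sites so blocking glycosylation raises the light; 0% = median of neutral control wells and 100% = median of 100 nM tunicamycin wells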
Casp6 inh: blocks human caspase-6 cleavage activity. purified caspase-6, Z-VEID-R110 cleavage fluorescence. inhibition, % at 12.5 µM. 0.53% of 350,000 active;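 active = mean inhibition across replicates at least about 35%, with every replicate also reaching that limit, limit read from the data; inconclusive = only one of the two criteria met; inactive = neither criterion met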;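 also: 0% = median of neutral control wells and 100% = no fluorescence left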
LANA DNA inh: blocks KSHV LANA C-terminal domain binding to DNA. 0.078% of 340,000 active. inhibition, % at 9 µM. MBP-C-LANA/FAM-LBS DNA binding, fluorescence polarization;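 active = highest replicate inhibition at or above 60% at 9 µM, even if other replicates fall short; inactive = all replicates below 60% inhibition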;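 also: 0% = neutral control wells and 100% = 4 µM acridine orange control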
AlphaScreen art: counter-screen for NSD2 inhibitors: AlphaScreen artifacts; shares compounds with NSD2 inh; AlphaScreen artifact counterscreen, preloaded methylated H4 peptide; AC35, µM (titrated, usually from 10 µM), for the others: top-dose activity change, negative = signal loss; 9.4% of 1,500 active; AID 1053174; call rule not given here
The depositor's hits bear a star; ? = inconclusive; . = no result given.

SMILES	NSD2 inh	Keap1 Nrf2 FP	HDAC3 inh	Glyco luc inh	Casp6 inh	LANA DNA inh	AlphaScreen art
COc1ccccc1OCC(=O)Nc1ccc(S(=O)(=O)N2CCCC2)cc1	69*	-2	4	-2	0	2	-2%
CC(=O)C1=C(C)OC2(O)c3ccccc3C(=O)C12O (stereo unspecified)	90*	.	1	2	30	.	-1%
COc1cccc(/C=N/N2CCOCC2)c1O	2	3	5	-1	2	-1	.
C[C@@H]1CCCCO[C@@H](CN(C)S(C)(=O)=O)[C@H](C)CN([C@H](C)CO)C(=O)c2cc(N(C)C)ccc2O1	.	.	.	.	-3	.	.
O=C(NC1CCCCC1)c1ccc(S(=O)(=O)NCc2ccco2)cc1	55*	-1	4	-1	.	0	-7%
Cc1noc(C)c1NC(=O)Nc1ccc2c(c1)CC(=O)N([C@@H](C)CO)C[C@@H](C)[C@H](CN(C)CC1CCCCC1)O2	.	.	.	.	0	.	.
Cn1nc(C(F)(F)F)cc1-c1ccc(/C=C(\C#N)C(=O)c2ccccc2)s1	1	?	4	2	-1	-5	.
COc1cc(C(=O)N/N=C/c2cn(Cc3ccccc3)c3ccccc23)ccc1O	1	-2	9	-1	-5	0	.
CN(C)S(=O)(=O)c1ccc(N2CCCC2)c(C(=O)Nc2nc(-c3ccc(F)cc3)cs2)c1	-3	5	-4	20	1	0	.
COc1ccc(C2N(C(=O)C(F)(F)F)C(C)CN2S(=O)(=O)c2ccc(C)cc2)cc1 (stereo unspecified)	86*	-3	3	0	0	1	1%
Cc1cc(C)cc(OCC(=O)N/N=C/c2ccco2)c1	-1	-2	3	0	-2	1	.
CCC1=NN2C(=N)/C(=C\c3ccc(SCc4ccco4)o3)C(=O)N=C2S1	103*	-7	6	0	.	10	-7%
Cc1cccc(C)c1NC(=O)CN(C)C(=O)CCc1nc2sc3c(c2c(=O)[nH]1)CCCC3	3	-3	1	2	12	0	.
O=C(C[C@@H]1CC[C@H](NC(=O)c2ccccn2)[C@H](CO)O1)NCc1cccc(F)c1	.	.	.	.	-2	.	.
O=C(COc1ccccc1)N/N=C/c1sc(=O)n(Cc2cccc(C(=O)O)c2)c1Cl	62*	-8	16	0	14	-7	-3%
Cc1cccc(N2C(=O)c3cccc4cccc(c34)C2=O)c1	2	-4	-1	-3	1	-2	.
COc1cc2c(cc1OC)C(C)N(C(=O)CCNC(=O)c1ccccc1)CC2 (stereo unspecified)	2	-2	-14	-1	-3	1	.
C/C=C/c1ccc2c(c1)O[C@H](CN(C)C(=O)Nc1ccccc1)[C@H](C)CN([C@H](C)CO)S2(=O)=O	.	.	.	.	0	.	.
CC(C)CC(=O)N1CCC(O)(CS(=O)(=O)Cc2ccccc2Cl)CC1	103*	-3	-3	3	.	0	0%
CCN(CC)CCNc1ncnc2c1sc1nc(N3CCCC3)c3c(c12)CC(C)(C)OC3	80*	0	7	-11	1	-12	-15%
CC(C)NC(=O)Nc1ccc2c(c1)C(=O)N([C@H](C)CO)C[C@H](C)[C@H](CN(C)C(=O)NC1CCCCC1)OCCCC[C@H](C)O2	.	.	.	.	-3	.	.
CNC(=O)c1ccc(-c2cc(C(F)(F)F)nn2C)s1	60*	.	-10	2	1	.	-2%
O=Cc1ccc(Oc2ccc(F)cc2)nc1	0	-11	4	3	-1	0	.
CC(C)CN(CCNC(=O)CN1C(=O)COc2ccc(S(=O)(=O)N3CCOCC3)cc21)CC(C)C	-2	-7	-2	2	0	0	.
Cc1[nH][nH]c(=O)c1C(c1c(C)[nH][nH]c1=O)c1cn(Cc2ccccc2Cl)c2ccccc12	115*	-7	.	19	.	0	-22%
SMILES	NSD2 inh	Keap1 Nrf2 FP	HDAC3 inh	Glyco luc inh	Casp6 inh	LANA DNA inh	AlphaScreen art
CC12CC3(C)CC(C)(C1)CC(C(=O)NC1=NCCS1)(C2)C3	121*	-2	5	0	.	0	-4%
O=C(NCCC(=O)N1CCc2ccccc21)c1ccco1	68*	-7	-2	0	1	-1	-2%
Cc1ccc(N2C(=O)N(CC(=O)Nc3cccc([N+](=O)[O-])c3C)C(=O)C2C)cc1 (stereo unspecified)	92*	-2	3	-1	0	-1	-4%
CC(=O)c1ccc(N(CC(=O)NCCc2ccccc2)C(=O)c2csnn2)cc1	70*	-7	1	0	0	2	-1%
O=C(CN1CCN(c2ccccc2F)CC1)c1ccc(O)c(O)c1	95*	-2	2	0	.	9	-19%
COCCN(C(=O)CCC(=O)Nc1cc(C)on1)C(C(=O)NC1CCCC1)c1ccccc1C (stereo unspecified)	1	-2	-9	-1	1	1	.
CC(C)C[C@H](NC(=O)c1nc[nH]c1C(=O)NC1CCN(C(=O)OC(C)(C)C)CC1)C(=O)OC(C)(C)C	.	1	22	-4	.	2	.
COc1ccc(CCC(=O)NCCOc2ccccc2Cl)cc1	124*	-4	-1	-1	-2	-1	-2%
CCCN(C)C[C@H]1OCCCC[C@@H](C)Oc2ccc(NC(=O)NC3CCCCC3)cc2C(=O)N([C@@H](C)CO)C[C@H]1C	.	.	.	.	-6	.	.
O=C(Nc1ccc(F)cc1)N1[C@H](CO)[C@H]2c3ccccc3NC[C@H]21	.	.	.	.	1	.	.
O=C(O)c1ccc(N2C(=O)/C(=C/C=C/c3ccccc3)SC2=S)cc1	5	-2	-11	0	1	2	.
COc1ccc(C2CC(=O)c3c(C)nc(N4CCN(c5ccccc5)CC4)nc3C2)cc1 (stereo unspecified)	53*	-2	-2	-4	.	1	-6%
CN(C)CC(=O)N[C@H]1C=C[C@@H](CC(=O)NCc2ccccc2F)O[C@@H]1CO	.	.	.	.	1	.	.
Cc1cc(Cl)ccc1NC(=O)CN1C(=O)NC2(CCCC2)C1=O	2	2	4	2	-1	-2	.
CC(C)NC(=O)N(C)C[C@H]1OCCCC[C@H](C)Oc2ccc(NS(=O)(=O)c3ccc(F)cc3)cc2C(=O)N([C@H](C)CO)C[C@@H]1C	.	.	.	.	-2	.	.
O=C(C[C@@H]1C=C[C@@H](NS(=O)(=O)c2ccc(F)cc2)[C@@H](CO)O1)N1CCC(Cc2ccccc2)CC1	.	.	.	.	-1	.	.
CC(=O)N1[C@H](CO)[C@H](c2ccc(C#CC3CCCCC3)cc2)[C@H]1CNCC(C)C	.	.	.	.	0	.	.
Cc1ccccc1-c1ccc2c(c1)O[C@@H](CN(C)C(=O)c1ccccn1)[C@H](C)CN([C@H](C)CO)S2(=O)=O	.	.	.	.	11	.	.
Cc1ccccc1-c1nnc2n1N=C(c1ccc(O)c(O)c1)CS2	69*	.	.	.	.	.	-8%

Assay outcomes as filed in PubChem.
